The values below come from PubChem BioAssay (NCATS).

For test [1], the system named is CRL-7250. As to the kind of experiment: Cytotoxic Profiling of Annotated Libraries Using Quantitative High-Throughput Screening (AID 1296008). On max response: on the % scale 0 is the no-effect control and ±100 the full control effect. The note with it: Five cell lines viability, CellTiter-Glo ATP luminescence, 48-72 h; max response: active compounds read low. An outline of the steps:
(§1)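 Compounds were pin-transferred onto cells and incubated 48 or 72 hr at 37 degree Celsius, 95% humidity. CellTiter-Glo was added, plates sat 10 min at room temperature, then ATP-coupled luminescence was imaged as the viability read-out.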
For orientation: ATP-based viability assays read luminescence as a measure of living cells.

Test [2] relates to HEK293. The description is as above. As to conditions: Five cell lines viability, CellTiter-Glo ATP luminescence, 48-72 h; max response: active compounds read low. The essentials: as §1
The test system of test [3] is KB-3-1. Described as above. The note with it: Five cell lines viability, CellTiter-Glo ATP luminescence, 48-72 h; max response: active compounds read low. An outline of the steps: as §1
In test [4] the test system is MCC-13. Description: qHTS assay to identify novel small-molecules to repurpose for Merkel cell carcinoma treatment (AID 1296009). The note with it: MCC and control cell lines, CellTiter-Glo viability, 72 h; series mostly up to 46 µM. The essentials: (§2)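 Luminescence from CellTiter-Glo, read 10 min after addition at room temperature, reported viability following a 72 hr, 37 degree celsius treatment with NPC or MIPE compounds in titration; values normalized to plate controls.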

Test [5] concerns MCC-26. The description is as above. As to conditions: MCC and control cell lines, CellTiter-Glo viability, 72 h; series mostly up to 46 µM. An outline of the steps:
as §2

Test [6] deals with HaCat. As to the kind of experiment: Cytotoxic Profiling of Annotated Libraries Using Quantitative High-Throughput Screening (AID 1296008). On max response: on the % scale 0 is the no-effect control and ±100 the full control effect. As to conditions: Five cell lines viability, CellTiter-Glo ATP luminescence, 48-72 h; max response: active compounds read low. An outline of the steps: as §1
Test [7] concerns NIH3T3. The description is as above. As to conditions: Five cell lines viability, CellTiter-Glo ATP luminescence, 48-72 h; max response: active compounds read low. The essentials:
as §1

The subject of test [8] is W2. As to the kind of experiment: qHTS profiling for inhibitors of Plasmodium falciparum proliferation (AID 504749). As to conditions: P. falciparum in erythrocytes, SYBR Green DNA, 72 h; series mostly up to 28.7 µM. The essentials: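 Fluorescence of SYBR Green-bound parasite DNA, read at 485/535 nm, served as the growth measure. Infected erythrocytes were cultured with compound 72 h; artemisinin (0.29 uM) and DMSO wells defined the normalization range.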
On the technique in general: Quantitative high-throughput screening tests each substance at several concentrations.

Test [9] has as its system HACAT. Description: qHTS assay to identify novel small-molecules to repurpose for Merkel cell carcinoma treatment (AID 1296009). The note with it: MCC and control cell lines, CellTiter-Glo viability, 72 h. The essentials:
as §2

Test [10] concerns HEK293T. The test is described as above. As to conditions: MCC and control cell lines, CellTiter-Glo viability, 72 h; at 44.8 µM (top of the series) unless noted. An outline of the steps:
as §2

Setting [11] is: at 44.8 µM (top of the series) unless noted.

Molecules are shown by their SMILES. Several values for one entry are separate records, joined by “and”; a condition that tells them apart may be missing. Equal values may be shown once. Results filed as inconclusive are left out. The source holds several records for some structures; these can differ, active in one and inactive in another. Unmarked numbers belong to inactive results. Activity calls are given as the source filed them. The call rests on the fitted dose curve; in most records, active means well fitted inhibition curve with a large enough effect; inconclusive means small, poorly fitted or top-dose-only effect; inactive means flat fitted curve, though single readings scatter.
Further: nearly all actives have a fitted effect of over 60% in size.
Potency means the concentration at half of the fitted maximal effect.

For the compound `CN(C)CCc1c[nH]c2ccc(Cn3cncn3)cc12`, the Potency is 1320 nM (active) in [1] and 743 nM (active) in test [2]. For the same compound, the max response in test [3] was 8.57%. For the same compound, the result in test [3] was inactive. Further, the Potency result in test [4] and in test [5] was “inactive” in each case.
In the case of `CCN(CC)CCOc1ccc(Nc2ncc3cc(-c4c(Cl)cccc4Cl)c(=O)n(C)c3n2)cc1`, the Potency in [1] is 16.6 nM (active); in test [2], 209 nM (active); in test [6], 264 nM (active); in test [7], 74.3 nM (active); in test [4], 2640 nM (active).
On to `Cc1cccc(C)c1OCC(=O)N[C@@H](Cc1ccccc1)[C@@H](O)C[C@H](Cc1ccccc1)NC(=O)[C@H](C(C)C)N1CCCNC1=O`, for which the Potency in test [8] was 1690 nM (active).
Take `NCCCCNCCCN`: the max response in test [1] is -45.5%; in test [3], 1.33%. The compound was classed as inactive in [6] and in [9] (setting [11]). Moreover, the Potency result in test [4] and in [5] was “inactive” each time.
With `Nc1nc(N)c(N=O)c(OCC2CCCCC2)n1`, the Potency in [1] was 14800 nM (active); in test [7], 16600 nM (active). Further, in test [6], the max response was -17.6%. Also, in test [5], the Potency result was “inactive”.
Turning to `CCCCCCCCCCCCCCCCCCCCCCO`, the Potency result in [8], in [4] and in test [5] was “inactive” in each case. In addition, the compound was called inactive in test [1] and in test [7]. The max response in test [2] is 1.6%; in test [6], 4.38%.
On to `Nc1nc(Cl)nc2c1ncn2[C@H]1C[C@H](O)[C@@H](CO)O1`, for which the Potency is 2350 nM (active) in test [2], 1320 nM (active) in test [6] and 935 nM (active) in test [7]. The Potency entry in [5] is “inactive”.
For `O=C1CCc2ccc(OCCCCN3CCN(c4cccc(Cl)c4Cl)CC3)cc2N1`, the results for the Potency in test [8] and in [2] were 9530 nM (active) and 16800 nM (active), respectively. Moreover, the result in test [6] and in test [9] (setting [11]) was inactive. Besides, the max response in test [7] is -18.1%. For the same compound, the Potency result in test [4] and in test [5] was “inactive” each time.
Turning to `NNc1nncc2ccccc12`, the Potency in test [8] is 3220 nM (active). Besides, the result in test [9] (at 17.4 µM (top of the series)) and in test [9] (at 44.8 µM (top of the series)) was inactive. Besides, the outcome in test [10] is “inactive [at 17.4 µM]”. Besides, the Potency entry in test [4] and in test [5] was “inactive” each time.
Regarding `C[C@H](Cc1ccc(O)c(O)c1)[C@@H](C)Cc1ccc(O)c(O)c1`, the compound was classed as inactive in test [6] and in [9] (setting [11]). In addition, the max response in test [3] is -9.31% and -6.61%; in [7] it was -21.7%. In addition, the Potency entry in [4] and in test [5] was “inactive” each time.
For the compound `O=C(OC1C[C@H]2CC[C@@H](C1)[N+]21CCCC1)C(O)(c1ccccc1)c1ccccc1` (some centres not stated), the Potency in test [8] is 1690 nM (active). Also, the max response in test [1] is 4.02%; in test [2] it was 3.35%; in test [6] it was 1.67%; in test [7], -8.22%. Moreover, the Potency result in test [4] and in test [5] was “inactive” each time.
Consider `O=c1ccc2ccc(O)c(O)c2o1`, for which the compound was called inactive in test [2], in test [6], in test [3], in test [9] (setting [11]) and in test [10]. Besides, in test [7], the max response was -1.87%. For the same compound, the Potency result in test [4] and in test [5] was “inactive” each time.
For `O=c1oc2cc(O)ccc2s1`, the results for the max response in test [1], in test [2] and in test [7] were 4.4%, -4.04% and -4.48%, respectively. Further, the compound was called inactive in test [6] and in test [9] (setting [11]). For the same compound, the Potency entry in [4] and in [5] was “inactive” each time.
Take `CC(=O)O[C@H]1C(=O)[C@@]2(C)C([C@H](OC(=O)c3ccccc3)[C@]3(O)C[C@H](OC(=O)[C@H](O)[C@@H](NC(=O)c4ccccc4)c4ccccc4)C(C)=C1C3(C)C)[C@]1(OC(C)=O)CO[C@@H]1C[C@@H]2O` (some centres not stated): the Potency is 5.7 nM (active) in test [2]; 5.9 nM (active) and 36 nM (active) in [7]; 3.7 nM (active) in [5]. Besides, in test [2], the max response was -90.8%.
Regarding `O=C(O)c1cccc(-c2noc(-c3ccccc3F)n2)c1`, the Potency result in [8], in [4] and in test [5] was “inactive” throughout. In addition, the compound was called inactive in test [1], in test [6] and in test [9] (setting [11]). The max response is -27.5% and -24.9% in test [6]; -19.9% and 8.42% in test [3]; -7.81% in test [7].
